NPSR antag – qHTS Assay for Antagonists of the Neuropeptide S Receptor: cAMP Signal Transduction; Q6W5P4; Potency, µM (titrated, usually from 38.3 µM), for the others: at the highest dose activity change, negative = inhibition, hits mostly inhibitors; AID 1461, 2008; CHO-NPSR cells, cAMP TR-FRET, antagonist mode; 220,000 tested, 1% active; further: nearly all actives have a fitted effect of over 50% in size
Target sequence (Q6W5P4 whole entry, looked up): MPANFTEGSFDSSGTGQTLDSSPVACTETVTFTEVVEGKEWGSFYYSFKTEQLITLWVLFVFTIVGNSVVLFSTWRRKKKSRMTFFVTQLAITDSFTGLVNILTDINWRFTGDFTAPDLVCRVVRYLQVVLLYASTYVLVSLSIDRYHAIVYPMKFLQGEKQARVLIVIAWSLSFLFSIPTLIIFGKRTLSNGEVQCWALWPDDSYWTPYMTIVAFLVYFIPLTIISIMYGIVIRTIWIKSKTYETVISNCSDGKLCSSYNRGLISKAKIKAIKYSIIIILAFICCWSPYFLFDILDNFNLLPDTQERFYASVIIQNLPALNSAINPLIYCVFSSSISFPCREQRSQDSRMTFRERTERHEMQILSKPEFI
ERK EGF inh – qHTS Assay for Inhibitors of the ERK Signaling Pathway using a Homogeneous Screening Assay; Stimulation with EGF | HEK293-V1b, EGF-stimulated phospho-ERK AlphaScreen | Potency, µM (doses to about 11.5 µM), inactives show at the highest dose activity change, negative = inhibition, actives largely listed as inhibitors | 130,000 tested, 0.41% active;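 further: plate controls were stimulated vehicle wells for no effect and unstimulated vehicle basal for full effect; nearly all actives have a fitted effect of over 55% in size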
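In this qHTS, HEK293 cells with stable type-1 vasopressin (V1b) receptor were exposed to compound at 37C for 30 min, stimulated 5 min with EGF at 25 nM, lysed, and probed for phospho-ERK by AlphaScreen.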
IMPase Li inh – qHTS Assay for Identifying the Cell-Membrane Permeable IMPase Inhibitors: Potentiation with Lithium; 210,000 tested, 0.35% active; CHO-M1 cells, IP1 TR-FRET (IP-One), carbachol + lithium; Potency, µM (highest dose often 59.4 µM), for the others: at the highest dose activity, negative = IMPase inhibition, usual class: inhibitors;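 further: IP1 builds up when IMPase is blocked and the TR-FRET signal falls; plate controls were basal vehicle for no effect and high inhibitor control for full effect; nearly all actives have a fitted effect of over 50% in size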
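CHO cells stably expressing M1 receptor (2000/well, cultured 16–30 h) treated 30 min at 37C with compound plus low lithium. Cytosolic IP1 by TR-FRET (665/620 ratio and 620 channel) after 10 min lysis; AC50 by Hill fit.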
Luc counter – Counterscreen for Luciferase (Kinase-Glo TM) Inhibition | Luciferin 4-monooxygenase (Photuris pensylvanica), Q27757 | Kinase-Glo luciferase, ATP luminescence, 8 min | Potency, µM (highest dose often 38.3 µM), inactives show top-dose activity change, negative = inhibition, usual class: inhibitors | 200,000 tested, 0.28% active | AID 1379, 2008; further: nearly all actives have a fitted effect of over 60% in size
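Light output from Kinase-Glo luciferase with luciferin and 10 uM ATP in 50 mM imidazole pH 7.2, KCl, MgCl2, Tween 20, BSA; compound pin-delivered, 8-min ambient incubation, then luminescence read.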
Numbers without * were called inactive; ? = inconclusive; . = no result shown; [ ] = another dose, or the depositor's remark. Compounds with a hit are over-represented: about 1.1% of the library has one in this group of screens. The call rests on the fitted dose curve; in most records, active means well fitted curve in the direction sought with a large enough effect; inconclusive means small, poorly fitted or top-dose-only effect, or another doubt; inactive means no such curve, though single readings can be large; an effect the other way counts as inactive or inconclusive. Unless noted, on the % scale 0 is the no-effect control and ±100 the full control effect; potency means the concentration at half of the fitted maximal effect.

SMILES | NPSR antag | ERK EGF inh | IMPase Li inh | Luc counter
Fc1ccc(CSc2ncnc3c2oc2ccccc23)cc1 | ? | 7% | ? | -2%
CC(=O)OC1CC2C(C)(C)C(O)CC[C@@]2(C)C2CC[C@@]3(C)C(c4ccoc4)OC(=O)C4O[C@@]43[C@]12C (some centres undefined) | . | 22% | 5% | 0%
C/C(=N\Nc1ncc(Cl)cc1Cl)c1ccccn1 | 1.3µM* | -5% | 17% | ?
N/C(=N\OC(=O)c1ccc2c(c1)OCO2)c1cccnc1 | -24% | -6% | 1% | ?
COc1cc([C@@H]2c3cc4c(cc3[C@@H](O)[C@H]3COC(=O)[C@H]23)OCO4)cc(OC)c1O[Si](C)(C)C(C)(C)C | 10µM* | -2%[57.5 µM] | . | .
O=C(Oc1ccccc1)N1CCC2(CCCN(c3ncccn3)C2)CC1 | . | -3% | -7% | -1%
Cc1ccc(Nc2c(-c3ccccn3)nc3ccc(C)cn23)cc1 | 10µM* | 2% | 19% | -1%
Cn1cc(/C=C2\SC(=O)NC2=S)c2ccccc21 | -39% | ? | 11% | -5%
COc1ccc(/C=N/NC(=O)c2cc(-c3ccc(Cl)cc3)n[nH]2)cc1OC | . | . | . | -5%
CCCCn1c(NC(=O)c2ccccc2Cl)c(C#N)c2nc3ccccc3nc21 | 10µM* | . | -22%[38.3 µM] | -5%
O=c1cc(-c2ccccc2)oc2ccccc12 | . | . | 2% | .
Cc1ccc2ncnc(Nc3ccccc3)c2c1 | -4% | 3.5µM* | -3% | 0%
O=C(CSc1nc2ccccc2c(=O)n1Cc1ccccc1)NCc1ccco1 | 20%[46.1 µM] | . | 10µM* | -1%
C/C(=N/NC1=NCCN1)c1cn(C2=NCCN2)nc1C | . | . | -2% | -7%[7.66 µM]
CCOC(=O)C1(O)Oc2cc(OC)cc(OC)c2C(=O)C1c1ccccc1 (centres undefined) | . | 29% | -3% | -3%
CS(=O)(=O)Nc1cccc(-c2ccc3ncnc(NC4CC4)c3c2)c1 | . | . | 19% | .
Oc1ccc(/C=N/NC(=S)Nc2cccnc2)cc1 | -6% | -13%[57.5 µM] | . | .
CCOC(=O)C1=C(C)NC(C)=C(C(=O)OCC)C1/C=C/c1ccccc1 | -21%[46.1 µM] | . | 18% | 3%
O=c1[nH]ncc2c3ccccc3n(Cc3ccccc3F)c12 | -3%[46.1 µM] | . | 10µM* | -2%
O=C(/C=C/Nc1ccccc1Br)c1ccccn1 | -11%[46.1 µM] | . | -4%[38.3 µM] | 13µM*
CN(C)CCNc1nc2c(c(=O)n(C)c(=O)n2C)n1C | . | . | 1% | 1%[7.66 µM]
CC(=O)N1/C(=C/c2ccc(N(C)C)cc2)C(=O)c2ccccc21 | -11% | 25µM* | 12% | -17%
CC/C=C\C/C=C\C/C=C\C/C=C\C/C=C\C/C=C\CCC(=O)NCC(=O)O | . | -1% | 7% | 3%
Cc1ccc(-c2nc3cccnc3o2)cc1NC(=O)COc1ccc(Cl)cc1C | ? | . | 6.3µM* | 0%
Cc1ccc2oc(-c3cccc(NC(=S)NC(=O)/C=C/c4ccco4)c3)nc2c1 | 2.5µM* | . | -2%[38.3 µM] | -5%
SMILES | NPSR antag | ERK EGF inh | IMPase Li inh | Luc counter
NC1=NC[C@@H](Cc2ccc(O)cc2)N1CCCCC1CCCCC1 | 5µM* | -1%[57.5 µM] | . | .
CCOc1cccc(-c2nnc(SCC(=O)Nc3cc(OC)cc(OC)c3)n2N)c1 | -22%[46.1 µM] | . | 25µM* | -3%
CCOC(=O)c1ccc(Nc2ncnc3ccccc23)cc1 | -26% | -7% | 8% | 3%
COc1ccccc1-c1c(C)nn2c(N3CCCCCC3)cc(C)nc12 | 10µM* | -3% | 17% | 2%
CCSc1nnc(-c2ccccc2SC)o1 | -15% | -7% | 11µM* | 0%
CC1=NN(c2ccccc2)C(=O)/C1=C/c1cn(C)c2ccccc12 | 31% | ? | . | .
O=C1/C(=C\c2ccc([N+](=O)[O-])cc2)CCc2ccccc21 | -6% | -8% | -1% | 13µM*
Oc1c(CN2CCN(c3ccccc3)CC2)cc(Br)c2cccnc12 | 7.9µM* | -7%[57.5 µM] | -3% | -2%[7.66 µM]
O=C(COC(=O)CSc1ccc2ccccc2c1Br)NC1CC1 | -47% | 5% | 10µM* | 0%
O=C(O)c1ccc2cc(-c3ccc(O)c(C45CC6CC(CC(C6)C4)C5)c3)ccc2c1 | . | 25µM* | 3% | -1%
CCCc1nc2c(=O)n(C)c(=O)nc-2n(C)n1 | 7.9µM* | 0% | 11% | -2%

Screens deposited in PubChem BioAssay by National Center for Advancing Translational Sciences (NCATS).
